# Measurements taken from article PMC5540273 (PLoS ONE, 2017).
# Tested on: TNIK
# Conditions: concentration: 1 μM,replicates: in singlicate; n = 1
# 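Further: KINOMEscan kinase panel screen.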
row,SMILES,%Inh [%]
1,OCCn1cc(-c2cnc3nnn(Cc4ccc5ncccc5c4)c3n2)cn1,0
2,CC(=O)Nc1nc2cnc(Nc3cc(NC(=O)c4cccc(CC(C)(C)C#N)c4)ccc3C)nc2s1,0
3,CCNCC(Cc1ccccc1)NC(=O)c1cc(Br)c(-c2ccnc3[nH]ccc23)s1.Cl.Cl (centres unmarked) [GSK1383280],50
4,N#Cc1cccc(C(=O)NC2CCN(c3ccnc(Nc4ccc(F)cc4)n3)C2)c1 (centres unmarked) [GSK1379708],0
5,CN1CCN(CCCNc2nccc(-c3c(-c4ccc(F)cc4)nn4cc(C(N)=O)ccc34)n2)CC1 [GW622475],76
6,O=C(Nc1n[nH]c2cc(-c3ccco3)ccc12)C1CC1 [SB-737447],65
7,CCOC(=O)N1CCC(n2cnc(-c3ccc(F)cc3)c2-c2ccnc(N)n2)CC1 [SB-219952],32
8,COc1cc2ncn(-c3cc(OCC4CCCCC4)c(C(N)=O)s3)c2cc1OC [GSK204559],58
9,CSc1nccc(-c2c(-c3ccc(F)cc3)ncn2CCCN2CCOCC2)n1.Cl [SB-217146],0
10,CCn1c(-c2nonc2N)nc2cncc(Br)c21 [SB-738004],18
11,Cn1ccc2ncnc(Oc3ccc(NC(=O)Nc4cccc(C(F)(F)F)c4)c(F)c3)c21,0
12,Cc1cccc(-c2nc(Nc3ccncc3)c3sccc3n2)n1 [GW869641],55
13,Cn1cc(-c2cccc3c(N)c(C(N)=O)nnc23)cn1,5
14,CCN1CCN(CCCC(=O)Nc2n[nH]c3nc(-c4ccc(O)cc4)c(Br)cc23)CC1 [SB-731579],7
